Sampled rows, rich in hits. Any-hit rate of the full collection: about 2.1%.
U2OS ROS induce – raises reactive oxygen species in U2OS cancer cells | U2OS ROS induction, H2DCF-DA fluorescence | hit rate 2% among 46,000 | AID 624156 | ROS induction (% of piperlongumine), % at 10 µM; in the data active = ROS induction above about 79%, passing the limit was not always enough;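 also: 0% = DMSO vehicle median and 100% = reference compound median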
YB-1 expression – YB-1 expression inhibition. hit rate 0.37% among 30,000. delta delta Cp (YB-1 minus CDIP) (test concentration not listed). AID 434959. U2OS, qRT-PCR YB-1 vs CDIP delta delta Cp, 16 h; active compounds read high; zero = DMSO, each unit about twofold;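 active = delta delta Cp rounded down to an integer at or above 3, about 3 SD of DMSO wells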;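 also: higher means less YB-1 transcript or more CDIP transcript relative to DMSO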
An asterisk follows results filed as active; ? = inconclusive; . = no result given.

SMILES	U2OS ROS induce	YB-1 expression
C[C@H]1CN([C@@H](C)CO)C(=O)c2cc(NC(=O)Cc3ccccc3)ccc2O[C@@H]1CN(C)Cc1ccc(Oc2ccccc2)cc1	190*	-0.31
Cc1ccc(-c2nnc(N3CCN(C(=O)CSc4nc5ccccc5o4)CC3)c3ccccc23)cc1	37	.
C[C@@H]1CCCCO[C@H](CN(C)Cc2ccc(Cl)c(Cl)c2)[C@@H](C)CN([C@H](C)CO)C(=O)c2cc(NC(=O)Cc3ccccc3)ccc2O1	25	0.26
Cc1ccc(C2=NN=C(NC(=O)CSc3ccccc3)SC2)cc1	21	.
CN1c2ccccc2-c2nc3ccccc3n2C1c1ccccc1 (centres undefined)	11	.
C[C@H]1CN([C@@H](C)CO)C(=O)c2cc(NC(=O)C3CCCCC3)ccc2O[C@@H]1CN(C)S(=O)(=O)c1ccccc1	-5	-0.24
CC(C)(C)NC(=O)c1ccc2c3c(onc13)-c1ccccc1C2=O	245*	-0.49
COc1ccc(-c2noc(CCC(=O)Nc3ccc(C)c(C)c3)n2)cc1	7	.
C[C@@H]1CN([C@H](C)CO)C(=O)c2cc(NS(C)(=O)=O)ccc2O[C@H]1CN(C)C(=O)Nc1ccc(F)cc1	-6	-0.07
Cc1ccc(OCCN2CCN(c3cc(C)c(C#N)c4nc5ccccc5n34)CC2)cc1	100*	.
COc1cc(-c2oc3cc(O)c(OC)c(O)c3c(=O)c2OC)ccc1O	10	-0.76
COc1cccc(NC(=O)CSc2nnc(-c3ccccc3)n2-c2ccc(F)cc2)c1	10	.
CCOC(=O)c1cc(-c2ccc(C)cc2)n(CCC(=O)NC2CCCCCC2)c1C	34	.
Cc1noc(C)c1NC(=O)Nc1ccc2c(c1)CC(=O)N([C@H](C)CO)C[C@H](C)[C@H](CN(C)CC1CCCCC1)O2	7	-0.17
C[C@H]1CN([C@@H](C)CO)C(=O)Cc2cc(NC(=O)Cc3ccccc3)ccc2O[C@H]1CN(C)S(=O)(=O)c1ccc(F)cc1	3	-0.15
O=S(=O)(Cc1ccccc1)c1ccc(C(F)(F)F)cn1	-8	0.13
C[C@@H]1CCCCO[C@H](CN(C)C(=O)CCC(F)(F)F)[C@@H](C)CN([C@H](C)CO)C(=O)c2cc(NC(=O)CCC(F)(F)F)ccc2O1	31	-0.44
NC(=O)c1c(NC(=O)c2cnn3c(C(F)F)cc(-c4ccccc4)nc23)sc2c1CCC2	12	.
C[C@H](CO)N1C[C@H](C)[C@H](CN(C)Cc2ccc(Oc3ccccc3)cc2)Oc2ccc(NS(=O)(=O)c3ccccc3)cc2CC1=O	34	-0.13
C[C@@H]1CCCCO[C@@H](CN(C)CC2CCCCC2)[C@@H](C)CN([C@H](C)CO)C(=O)c2cc(NC(=O)c3ccccc3)ccc2O1	8	-0.42
C[C@H]1CN([C@@H](C)CO)C(=O)c2cccc(NC(=O)Nc3ccc4c(c3)OCO4)c2O[C@@H]1CN(C)Cc1ccc(-c2ccccc2)cc1	16	-0.3
C[C@@H]1CN([C@@H](C)CO)C(=O)c2cccc(NC(=O)Nc3ccccc3)c2O[C@@H]1CN(C)Cc1ccc(Oc2ccccc2)cc1	87*	0.26
Cc1ccc2nc(Nc3nc(CSc4nc5ccccc5s4)cc(=O)[nH]3)nc(C)c2c1	166*	.
CC1CC(OC(=O)C(O)c2ccccc2)CC(C)(C)N1C (centres undefined)	-10	0.13
C[C@H]1CN([C@@H](C)CO)C(=O)Cc2cc(N(C)C)ccc2O[C@@H]1CN(C)Cc1ccc(Oc2ccccc2)cc1	135*	-0.47
SMILES	U2OS ROS induce	YB-1 expression
CC(C(=O)O)c1ccc(C(=O)c2cccs2)cc1 (centres undefined)	-19	6.9*
Cc1ccc2c(C)nc(NC3=NC(C(=O)Nc4ccc(Cl)c(Cl)c4)CC(=O)N3)nc2c1 (centres undefined)	-10	.
CC(C)NC(=O)N(C)C[C@H]1Oc2ccc(NS(=O)(=O)c3ccccc3)cc2C(=O)N([C@@H](C)CO)C[C@@H]1C	-9	0.25
C[C@@H]1CCCCO[C@@H](CN(C)Cc2ccc(C(F)(F)F)cc2)[C@@H](C)CN([C@H](C)CO)C(=O)c2cc(NC(=O)c3ccccc3)ccc2O1	71	-0.45
COc1ccc([Si](C)(C)[C@H]2[C@H](CCO)O[C@@]3(C(=O)N(Cc4cccc(NC(C)=O)c4)c4ccccc43)[C@@H]2C)cc1	?	0.29
COc1cc(O)c2c(=O)cc(-c3ccc(OC)c(-c4c(O)cc(O)c5c(=O)cc(-c6ccc(O)cc6)oc45)c3)oc2c1	179*	-0.3
C[C@H](CO)N1C[C@H](C)[C@@H](CN(C)Cc2ccc3c(c2)OCO3)Oc2ccc(NC(=O)Cc3cn(C)c4ccccc34)cc2C1=O	117*	0.081
C[C@@H]1CCCCO[C@H](CN(C)C(=O)Nc2cccc3ccccc23)[C@@H](C)CN([C@H](C)CO)C(=O)c2cc(NS(=O)(=O)c3ccc(Cl)cc3)ccc2O1	89*	15*
O=C(Nc1ccc(N2CCOCC2)cc1)c1cnc2ccccc2n1	2	.
O=C1O[C@H](c2ccccc2)[C@H](c2ccccc2)N2[C@H]1[C@@H](C(=O)N1CCCCCCC1)[C@]1(C(=O)Nc3ccc(C#CC4(O)CCCCCC4)cc31)[C@H]2c1ccccc1OCCO	50	-0.35
CC1(C)CC(C)(c2ccccc2)c2cc(SC#N)ccc2N1 (centres undefined)	114*	0.17
CCNC(=S)N1N=C2c3ccccc3CCC2C1c1ccc(F)cc1 (centres undefined)	101*	0.34
N#CCCN(/N=C/c1ccccc1)C1=NS(=O)(=O)c2ccccc21	128*	-0.07
COC(=O)CN1C(=O)/C(=C\c2ccc(O)cc2)SC1=S	1	.
C[C@H](CO)N1C[C@H](C)[C@@H](CN(C)Cc2ccc(C(F)(F)F)cc2)Oc2ccc(NC(=O)Nc3ccccc3)cc2C1=O	6	0.097
Cc1cccc(-n2ncc3c(Nc4ccc(-c5ccccc5)cc4)ncnc32)c1	4	.
CN1CCc2c(-c3cccs3)nc(OCc3ccccc3Br)c(C#N)c2C1	168*	0.13
C=CCN1Cc2ccccc2[C@@H]2OC(c3ccc(OCCCO)cc3)=N[C@]2(CC=C)C1=O	20	0.32
COc1ccc(CN2C(=O)[C@@H]3[C@H]4C(=O)O[C@H](c5ccccc5)[C@@H](C)N(C)C(=O)CC/C=C/[C@H]4O[C@@]34C=CCN(Cc3ccccc3)C(=O)[C@@H]24)cc1	122*	0.0045
COc1ccc(NC(=O)CN2C(=O)c3cccc4cccc2c34)cc1OC	5	.

Screens (PubChem BioAssay)
